Screen size: about 190,000 compounds; about 240 (0.13%) were called active. Rule as the data show it: active = inhibition above about 40%. Only a selection was taken, and actives are over-represented in it overall.
Target: Bcl-2-related protein A1 (Homo sapiens) (UniProt Q16548)
Assay: inhibitors of Bim binding to Bfl-1, primary screen, biochemical, multiplexed, bead-based flow cytometry (AID 1008);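 also: 0% = wells without compound plus tracer and 100% = blocker peptide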
Conditions: Bim-Bfl-1 binding inhibition, at 10 µM, active compounds read high

Sequence of Bcl-2-related protein A1 (Homo sapiens) (Q16548 whole entry, looked up): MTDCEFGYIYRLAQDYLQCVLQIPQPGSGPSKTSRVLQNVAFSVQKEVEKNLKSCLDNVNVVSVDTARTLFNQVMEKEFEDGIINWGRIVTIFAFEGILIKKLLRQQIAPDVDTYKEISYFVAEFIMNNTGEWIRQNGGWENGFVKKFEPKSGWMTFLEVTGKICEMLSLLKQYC

Row | Compound | inhibition
1 | c1ccc(-c2cc3c(NCC4COc5ccccc5O4)ncnc3s2)cc1 (stereo unspecified) | -5% (inactive)
2 | Cc1ccc(C2=N/C(=C\c3ccc(OS(=O)(=O)c4ccc(C)cc4)cc3)C(=O)O2)cc1 | -2% (inactive)
3 | CCc1ccc(NC2Nc3cc(C)nn3S2)cc1 (stereo unspecified) | -1% (inactive)
4 | COc1ccc(CN2CCNC(=O)C2CC(=O)N(C)Cc2ccccn2)cc1OC (stereo unspecified) | -2% (inactive)
5 | CCOc1ccccc1/C=N/NC(=O)CNC(=O)COc1ccccc1 | 54% (active)
6 | Fc1ccc(COc2cccc(-c3n[nH]c(=S)o3)c2)cc1 | 5% (inactive)
7 | CC(/C=N/NC(=O)c1cc(-c2ccc3ccccc3c2)n[nH]1)=C\c1ccco1 | 8% (inactive)
8 | C=CCc1ccccc1OCC(=O)N/N=C/c1ccccc1OCC | -1% (inactive)
9 | CC(C)Cn1c(N)c(C(=O)COC(=O)CN2C(=O)C3CC=CCC3C2=O)c(=O)n(C)c1=O (stereo unspecified) | -8% (inactive)
10 | CCC(C)(C)NC(=O)CN(C(=O)C(=O)Nc1ccc2c(c1)OCCO2)C(C)(C)CC | 3% (inactive)
11 | O=C(Nc1cccnc1)c1ccc(Cl)cc1[N+](=O)[O-] | -1% (inactive)
12 | COCCNC(=O)Nc1ccc2nc(-c3ccco3)c(-c3ccco3)nc2c1 | 48% (active)
13 | O=C(NCC1CCN(Cc2ccccc2Cl)CC1)Nc1cccc(Cl)c1 | -6% (inactive)
14 | CCN(C(=O)CN1CCN(Cc2ccccc2)CC1)c1c(N)n(Cc2ccccc2)c(=O)[nH]c1=O | -3% (inactive)
15 | CCOC(=O)C1(CC2CCCCO2)CCN(Cc2nc(-c3cccs3)oc2C)CC1 (stereo unspecified) | -5% (inactive)
16 | Cc1ccc(NC(=O)c2ccn(C(=O)Nc3ccccc3)n2)c(C)c1 | -2% (inactive)
17 | O=C(/C=C/c1ccc(Cl)cc1)Nc1ccc(Br)cn1 | -6% (inactive)
18 | CN(C(=O)CSc1nnc(Nc2ccccc2)s1)C1CCS(=O)(=O)C1 (stereo unspecified) | -5% (inactive)
19 | Cc1ccc(-c2csc(NC(=O)Cn3[nH]c(=O)c4ccccc4c3=O)n2)cc1 | -4% (inactive)
20 | C=CCn1c2ccccc2c2nnc(SCc3[nH]c(=O)[nH]c3C(=O)CCCCC(=O)OCC)nc21 | 16% (inactive)
21 | S=c1ccc2ccccc2[nH]1 | -4% (inactive)

Row | Compound | inhibition
22 | COc1cccc(CNC(=O)CCN2C(=S)NC(C)(C)CC2C)c1 (stereo unspecified) | -5% (inactive)
23 | COc1cccc(-n2c(=S)sc3c(=O)n(-c4ccccc4OC)c(SCC4OCCO4)nc32)c1 | -3% (inactive)
24 | CN1CCN(NC(=O)c2ccc(S(=O)(=O)N3CCCCCC3)cc2)CC1 | -2% (inactive)
25 | CC1(C)CC(=O)c2ccc(O)cc2O1 | -4% (inactive)
26 | O=C(O)c1cccc(N2C(=O)Nc3ccccc3N2O)c1 | 0% (inactive)
27 | CCOC(=O)c1sc(-c2cccc([N+](=O)[O-])c2)cc1N | -1% (inactive)
28 | CC(C)C(C)(C#N)NC(=O)CSc1nc2scc(-c3ccccc3)c2c(=O)[nH]1 (stereo unspecified) | 3% (inactive)
29 | CCC(O)C1CCN(Cc2cn(-c3ccc(OC)cc3)nc2-c2cccc(F)c2)CC1 (stereo unspecified) | -8% (inactive)
30 | Cc1cc(/C=C2/NC(=O)NC2=O)c(C)n1-c1cccnc1 | -4% (inactive)
31 | Cc1nn(-c2ccccc2)c(NC(=O)c2cccs2)c(-c2ccc(Cl)cc2)c1=O | -7% (inactive)
32 | CCOC(=O)c1cnc2[nH]c3ccccc3n2c1=O | -8% (inactive)
33 | O=C(CN1CCCCCC1)NCCN1C(=O)S/C(=C\c2ccccc2Cl)C1=O | -4% (inactive)
34 | O=C(Cn1nc(CNc2ccc(Cl)cc2)[n+]2c1CCCCC2)c1ccc(Cl)cc1 | -16% (inactive)
35 | COc1ccc(-c2ccc(CCC(=O)O)n2-c2ccc(O)cc2)cc1 | 5% (inactive)
36 | Cc1cccc(C2c3[nH]c4ccccc4c3CCN2C(=O)c2cc(-c3cccn3C)n[nH]2)n1 (stereo unspecified) | -4% (inactive)
37 | CNC(=S)N1CCC(NC(=O)C(Cc2ccc(F)cc2)NC(C)=O)CC1 (stereo unspecified) | -2% (inactive)
38 | Cc1nonc1C1CCCN1Cc1nc(-c2ccc(F)cc2F)oc1C (stereo unspecified) | -4% (inactive)
39 | CCc1nnc(NS(=O)(=O)c2ccc(NC(=S)NC(=O)/C=C/c3cccs3)cc2)s1 | 1% (inactive)
40 | O=[N+]([O-])c1cccc(-c2nnc3c4ccccc4c4ccccc4n23)c1 | -7% (inactive)
41 | O=C(O)CSc1nccc2ccccc12 | 5% (inactive)
42 | C/C(CC(=O)Nc1cccc(F)c1)=N\NC(=O)C(=O)NC1CCCCC1 | 0% (inactive)

Row | Compound | inhibition
43 | Cc1ccc(O)c(-c2cc(C(=O)Nc3c(C)n(C)n(-c4ccccc4)c3=O)[nH]n2)c1 | -2% (inactive)
44 | COc1ccc(NC(=O)Nc2ccc3nc(C)c(C)nc3c2)cc1 | -2% (inactive)
45 | Cc1ccc2c(c1)C1CN(C)CCC1N2C(=S)Nc1ccc(OC(F)F)cc1 (stereo unspecified) | -7% (inactive)
46 | O=C(CCN1C(=O)c2ccccc2C1=O)C1=NN[C@@H]2C(=O)N(c3ccc(F)cc3)C(=O)[C@H]12 | -9% (inactive)
47 | CCCCN=C1C([N+](=O)[O-])=CC=C2C1=NC1(CCCCC1)N2O | 0% (inactive)
48 | Nc1nc(SCc2ccc([N+](=O)[O-])cc2)c2ncn(C3OC(CO)C(O)C3O)c2n1 (stereo unspecified) | -10% (inactive)
49 | CSCc1cc(N2CCOCC2)nc(SCc2ccc(Cl)cc2Cl)n1 | -15% (inactive)
50 | COc1cc(OC)c(C(=O)OCC(=O)N2CC(=O)Nc3ccccc32)cc1OC | -1% (inactive)
51 | CC(C(=O)NC1CCCC1)N(c1ccc(Oc2ccccc2)cc1)S(C)(=O)=O (stereo unspecified) | -2% (inactive)
52 | COc1ccc(N2C(=O)C(CC(=O)Nc3ccc(F)cc3)N(CCc3cccs3)C2=O)cc1 (stereo unspecified) | -3% (inactive)
53 | CCN(CCn1cccn1)Cc1nc(-c2ccc(C(=O)OC)cc2)no1 | -5% (inactive)
54 | Cc1cc(NC(=O)CSc2nnc(Nc3ccccc3F)s2)no1 | -8% (inactive)
55 | CCOC(=O)c1ccccc1NC(=O)CSc1nc2ccccc2c(=O)[nH]1 | -3% (inactive)
56 | CCC(=O)c1ccc(OCC(O)Cn2nc(C)c(C(C)=O)c2C)cc1 (stereo unspecified) | 0% (inactive)
57 | CCc1ccc(C2C(C#N)=C(N)N(N(C)C)C3=C2C(=O)CCC3)s1 (stereo unspecified) | 0% (inactive)
58 | CC(C)n1c(O)c(N=Nc2ccccn2)c2ccccc21 | -1% (inactive)
59 | C=CCNc1nc(Nc2ccc(Cl)cc2)nc(OC)n1 | -6% (inactive)
60 | O=C(CCN1CCCCC1)N=Nc1c(O)[nH]c2ccccc12 | 0% (inactive)
61 | CC1CCN(C2=NC(=O)/C(=C/c3cn[nH]c3-c3ccccc3)S2)CC1 | -13% (inactive)
